# For part of these data: Potency and affinity values are given separately. Active and inactive are the calls of the source.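 How the source made its calls, unless noted: active means earlier screen potentiator hit that boosts the TRPC4 ion channel at some dose, with a dose response; inactive means no potentiation, no dose response, or not a prior hit.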
# Tests used:
# [1] = test system: TRPC4 beta (transient receptor potential cation channel C4), mouse; experiment: activators of mouse TRPC4 channel, confirmation, cell-based, Fluo4 calcium, HEK293 TRPC4beta/mu-opioid, duplicates, 10 µM (AID 2426;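 active means fluorescence ratio normalized to control raised more than 50% in primary screen plus both repeat runs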); details: Fluo4 calcium fluorescence, at 10 µM; active compounds read high
# [2] = test system: transient receptor potential cation channel C4 beta (TRPC4), mouse; experiment: activators of mouse TRPC4 channel, confirmation, cell-based, second round, Fluo4, HEK293 TRPC4beta/mu-opioid, 1 µM (AID 2461;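 active means primary screen active and over 50% activation in each of two duplicate runs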); details: Fluo4 calcium fluorescence, at 1 µM; active compounds read high
# [3] = test system: TRPC4 (transient receptor potential cation channel C4 beta), mouse; experiment: positive allosteric modulators of mouse TRPC4, confirmation, cell-based, second round, Fluo-4, HEK293 TRPC4beta/mu-opioid, 1 µM (AID 2554;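 active means primary screen hit whose fluorescence ratio, in both repeats, exceeds the weak agonist control mean by 3 SD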); details: DAMGO EC20, Fluo-4 calcium flux, at 1 µM; active compounds read high
# [4] = test system: TRPC4 beta (transient receptor potential cation channel C4), mouse; experiment: positive allosteric modulators of mouse TRPC4, confirmation, cell-based, Fluo-4, HEK293 TRPC4beta/mu-opioid (AID 2555;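 active means primary screen hit whose calcium fluorescence ratio, in both repeats, exceeds the weak agonist control mean by 3 SD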); details: DAMGO EC20, Fluo-4 calcium flux, at 10 µM; active compounds read high
# [5] = target: Short transient receptor potential channel 4 (Mus musculus) (UniProt Q9QUQ5); experiment: inhibitors of mouse TRPC4 channel, confirmation, cell-based, Fluo4, HEK293 TRPC4beta/mu-opioid (AID 2636;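 active means calcium signal cut by more than 3 SD below the full-agonist control yet still positive, in both repeats and the earlier primary screen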); details: DAMGO, Fluo4 calcium flux, at 10 µM; active compounds read high
# [6] = target: Short transient receptor potential channel 4 (Mus musculus) (UniProt Q9QUQ5); experiment: inhibitors of mouse TRPC4 channel, confirmation, cell-based, second round, Fluo4, HEK293 TRPC4beta/mu-opioid, 1 µM (AID 2637;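 active means calcium signal ratio cut to more than 3 SD under the fully stimulated control mean yet still positive, in both repeats and the primary screen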); details: Fluo4 calcium flux, DAMGO, at 1 µM; active compounds read high
# [7] = target: Short transient receptor potential channel 4 (Mus musculus) (UniProt Q9QUQ5); experiment: mouse TRPC4 channel activators, dose response, cell-based, HEK293 TRPC4/mu-opioid, Fluo-4 calcium (AID 434937;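 active means primary screen activator hit with a dose response curve and TRPC4 channel activation at any tested dose; inactive means no activation, no dose response, or not a primary hit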)
# [8] = target: Short transient receptor potential channel 4 (Mus musculus) (UniProt Q9QUQ5); experiment: TRPC4 positive allosteric modulators, dose response, cell-based, HEK293 TRPC4/mu-opioid, Fluo-4 calcium, EC20 DAMGO (AID 434941);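 further: calcium entry triggered by an EC20 dose of DAMGO at the co-expressed mu-opioid receptor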
# [9] = target: Short transient receptor potential channel 4 (Mus musculus) (UniProt Q9QUQ5); experiment: mouse TRPC4 channel inhibitors, dose response, cell-based, HEK293 TRPC4/mu-opioid, Fluo-4 calcium (AID 434942;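 active means primary screen inhibitor hit that blocks the TRPC4 channel at some tested dose, yielding a dose curve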)
# [10] = target: Short transient receptor potential channel 6 (Mus musculus) (UniProt Q61143); experiment: inhibition of mouse TRPC6 channel, confirmation, selectivity assay for TRPC4 inhibitor project, cell-based, HEK293, membrane potential dye, duplicate (AID 434948;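 active means active in primary screen and both duplicates, each dropping signal beyond three positive-control SD with fluorescence still positive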); details: HEK293 TRPC6, membrane potential dye fluorescence, at 10 µM, stimulated with maximal-effect acetylcholine; active compounds read high
# [11] = target: Short transient receptor potential channel 6 (Mus musculus) (UniProt Q61143); experiment: activation of mouse TRPC6 channel, confirmation, selectivity assay for TRPC4 activator project, cell-based, HEK293, membrane potential dye, duplicate (AID 434950;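 active means membrane potential signal rise above negative control mean plus 3 SD in both duplicates, also active in the earlier TRPC4 screen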;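 on activation: 0% = buffer only wells and 100% = acetylcholine maximal-effect wells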); details: HEK293 TRPC6, membrane potential fluorescence, at 10 µM; active compounds read high
# [12] = target: Short transient receptor potential channel 6 (Mus musculus) (UniProt Q61143); experiment: TRPC6 potentiation by TRPC4 potentiator hits, confirmation, selectivity assay for TRPC4 potentiator project, HEK293 cells, membrane potential dye, duplicate (AID 434952;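 active means compound raising the membrane signal above positive-control mean plus 3 SD in both repeats, and a primary screen hit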); details: HEK293 TRPC6, membrane potential dye fluorescence, at 10 µM, maximal acetylcholine added after compound; active compounds read high
# [13] = target: Short transient receptor potential channel 4 (Mus musculus) (UniProt Q9QUQ5); experiment: calcium flux activators in TRPC4/5HT1a cells, counter-screen for TRPC4 activator project, cell-based, second counter screen, HEK293 TRPC4/5HT1a, Fluo-4 (AID 434977;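 active means calcium signal rise above buffer-control mean plus 5 SD in both duplicates, and also a hit in the primary screen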); details: Fluo-4 calcium flux, at 10 µM; active compounds read high
# [14] = calcium flux inhibitors in TRPC4/5HT1a cells, confirmation, counter-screen for TRPC4 inhibitor project, cell-based, second counter screen, HEK293 TRPC4/5HT1a, Fluo-4 (AID 434978;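 active means primary screen active whose calcium signal fell more than 3 SD beyond the full-serotonin control mean in both duplicate plates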;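 on outcome: serotonin given first at submaximal then at maximal dose after compound preincubation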); details: Fluo-4 calcium flux, at 10 µM, serotonin added to trigger calcium flux; active compounds read high
# [15] = test system: TRPC4 (mouse), co-expressed with 5HT1a in HEK293; experiment: calcium flux potentiators in TRPC4/5HT1a cells, confirmation, counter-screen for TRPC4 potentiator project, cell-based, second counter screen, HEK293 TRPC4/5HT1a, Fluo-4 (AID 434979;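 active means signal rise over 3 SD above mean of control wells given weak agonist, in both repeats and first screen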); details: Fluo-4 calcium flux, at 10 µM, serotonin added at its EC20 dose; active compounds read high
# [16] = calcium flux activation in mu-opioid HEK293 cells, confirmation, counter-screen for TRPC4 activator project, cell-based, HEK293 mu-opioid receptor line (AID 449723;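 active means hit in primary screen, with calcium signal over 5 SD above buffer well mean in both duplicates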;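 further: counter screen cells carry the mu-opioid receptor alone and lack TRPC4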); details: Fluo-4 calcium fluorescence, at 10 µM; active compounds read high
# [17] = calcium flux enhancement in mu-opioid HEK293 cells, confirmation, counter-screen for TRPC4 allosteric potentiator project, cell-based, HEK293 mu-opioid receptor line (AID 449724;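 active means calcium signal rise more than 3 SD above the low-dose agonist control mean, in both duplicate plates and the primary screen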); details: Fluo-4 calcium flux, at 10 µM, compound added before EC20 DAMGO stimulus; active compounds read high
# Chain of Short transient receptor potential channel 6 (Mus musculus) (Q61143 whole entry, looked up): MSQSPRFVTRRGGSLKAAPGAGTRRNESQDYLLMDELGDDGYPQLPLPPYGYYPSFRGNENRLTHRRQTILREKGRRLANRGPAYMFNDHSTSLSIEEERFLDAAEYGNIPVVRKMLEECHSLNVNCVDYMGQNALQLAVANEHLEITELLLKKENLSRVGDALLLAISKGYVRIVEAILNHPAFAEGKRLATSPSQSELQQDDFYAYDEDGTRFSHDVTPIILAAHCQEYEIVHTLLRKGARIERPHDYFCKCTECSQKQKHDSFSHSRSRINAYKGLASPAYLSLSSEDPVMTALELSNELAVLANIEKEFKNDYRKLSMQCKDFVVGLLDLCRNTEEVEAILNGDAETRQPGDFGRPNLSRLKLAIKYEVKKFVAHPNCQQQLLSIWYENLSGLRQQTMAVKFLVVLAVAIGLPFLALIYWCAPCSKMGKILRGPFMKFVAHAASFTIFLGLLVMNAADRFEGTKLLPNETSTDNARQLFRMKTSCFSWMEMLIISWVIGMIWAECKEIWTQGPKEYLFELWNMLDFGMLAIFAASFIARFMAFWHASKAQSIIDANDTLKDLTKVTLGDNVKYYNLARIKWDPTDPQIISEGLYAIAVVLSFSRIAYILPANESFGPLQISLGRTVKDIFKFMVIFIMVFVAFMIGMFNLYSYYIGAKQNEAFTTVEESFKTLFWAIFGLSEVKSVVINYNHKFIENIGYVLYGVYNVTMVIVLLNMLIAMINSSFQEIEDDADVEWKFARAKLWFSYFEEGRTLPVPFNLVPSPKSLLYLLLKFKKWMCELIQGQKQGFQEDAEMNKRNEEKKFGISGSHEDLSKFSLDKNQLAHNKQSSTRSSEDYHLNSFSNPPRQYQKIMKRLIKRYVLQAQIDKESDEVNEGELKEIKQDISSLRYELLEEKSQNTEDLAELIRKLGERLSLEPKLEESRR
# Chain of Short transient receptor potential channel 4 (Mus musculus) (Q9QUQ5 whole entry, looked up): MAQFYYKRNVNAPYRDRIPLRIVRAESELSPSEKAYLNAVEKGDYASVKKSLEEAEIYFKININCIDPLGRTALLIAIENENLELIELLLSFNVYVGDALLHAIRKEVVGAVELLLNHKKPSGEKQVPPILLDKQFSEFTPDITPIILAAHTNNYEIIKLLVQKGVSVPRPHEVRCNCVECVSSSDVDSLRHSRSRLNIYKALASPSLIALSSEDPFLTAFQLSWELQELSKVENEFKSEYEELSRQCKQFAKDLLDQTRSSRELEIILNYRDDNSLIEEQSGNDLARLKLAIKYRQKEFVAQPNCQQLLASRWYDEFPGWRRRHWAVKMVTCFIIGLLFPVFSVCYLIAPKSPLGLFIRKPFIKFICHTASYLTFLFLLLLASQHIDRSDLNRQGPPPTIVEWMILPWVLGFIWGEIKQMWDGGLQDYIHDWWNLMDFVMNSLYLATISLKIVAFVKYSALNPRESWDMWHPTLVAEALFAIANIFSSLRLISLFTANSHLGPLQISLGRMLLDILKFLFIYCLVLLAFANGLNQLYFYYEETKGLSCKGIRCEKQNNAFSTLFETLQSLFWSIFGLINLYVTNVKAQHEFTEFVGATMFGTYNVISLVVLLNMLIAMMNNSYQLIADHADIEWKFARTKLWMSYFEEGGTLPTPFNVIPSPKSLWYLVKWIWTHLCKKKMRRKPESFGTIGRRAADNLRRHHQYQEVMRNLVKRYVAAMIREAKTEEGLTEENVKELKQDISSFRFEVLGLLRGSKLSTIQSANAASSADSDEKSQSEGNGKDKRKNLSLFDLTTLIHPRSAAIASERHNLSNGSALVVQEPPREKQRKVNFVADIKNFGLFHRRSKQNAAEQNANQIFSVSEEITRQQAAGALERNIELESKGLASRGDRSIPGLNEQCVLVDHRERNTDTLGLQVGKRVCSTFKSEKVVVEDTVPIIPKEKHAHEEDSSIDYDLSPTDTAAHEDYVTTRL
smiles,measurement,setting,value
CN(C)CCCNc1ncnc2c1cnn2Cc1ccccc1Cl,outcome,[1],inactive
same,outcome,[2],inactive
same,outcome,[3],inactive
same,potentiation,[4],15% (active)
same,outcome,[5],inactive
same,outcome,[6],inactive
same,outcome,[7],inactive
same,outcome,[8],inactive
same,outcome,[9],inactive
same,outcome,[10],inactive
same,outcome,[11],inactive
same,outcome,[12],inactive
same,outcome,[13],inactive
same,outcome,[14],inactive
same,potentiation,[15],19.8% (active)
same,outcome,[16],inactive
same,outcome,[17],inactive
C=CCOc1ccc(CN(C)Cc2nc3cc(C(F)(F)F)ccc3c(=O)[nH]2)cc1,outcome,[1],inactive
same,outcome,[2],inactive
same,outcome,[3],inactive
same,outcome,[4],inactive
same,outcome,[5],inactive
same,outcome,[6],inactive
same,outcome,[7],inactive
same,outcome,[8],inactive
same,outcome,[9],inactive
same,outcome,[10],inactive
same,outcome,[11],inactive
same,outcome,[12],inactive
same,outcome,[13],inactive
same,outcome,[14],inactive
same,potentiation,[15],10.9% (active)
same,outcome,[16],inactive
same,outcome,[17],inactive
O=C(c1ccc([N+](=O)[O-])s1)N1CCCc2ccccc21,outcome,[1],inactive
same,outcome,[2],inactive
same,outcome,[3],inactive
same,outcome,[4],inactive
same,outcome,[5],inactive
same,outcome,[6],inactive
same,outcome,[7],inactive
same,outcome,[8],inactive
same,outcome,[9],inactive
same,outcome,[10],inactive
same,outcome,[11],inactive
same,outcome,[12],inactive
same,outcome,[13],inactive
same,outcome,[14],inactive
same,outcome,[15],inactive
same,outcome,[16],inactive
same,outcome,[17],inactive
c1ccc(Cn2nnc3cnccc32)cc1,outcome,[1],inactive
same,outcome,[2],inactive
same,outcome,[3],inactive
same,outcome,[4],inactive
same,inhibition,[5],65% (active)
same,outcome,[6],inactive
same,outcome,[7],inactive
same,outcome,[8],inactive
same,outcome,[9],inactive
same,outcome,[10],inactive
same,outcome,[11],inactive
same,outcome,[12],inactive
same,outcome,[13],inactive
same,outcome,[14],inactive
same,outcome,[15],inactive
same,outcome,[16],inactive
same,outcome,[17],inactive
Cc1sc2ncnc(SCC(=O)N(C)C3CCS(=O)(=O)C3)c2c1C (stereo not given),outcome,[1],inactive
same,outcome,[2],inactive
same,outcome,[3],inactive
same,potentiation,[4],24% (active)
same,outcome,[5],inactive
same,outcome,[6],inactive
same,outcome,[7],inactive
same,outcome,[8],inactive
same,outcome,[9],inactive
same,outcome,[10],inactive
same,outcome,[11],inactive
same,outcome,[12],inactive
same,outcome,[13],inactive
same,outcome,[14],inactive
same,potentiation,[15],13.2% (active)
same,outcome,[16],inactive
same,outcome,[17],inactive
CCN1C2=NCCCN2c2cc(C)c(C)cc21,outcome,[1],inactive
same,outcome,[2],inactive
same,outcome,[3],inactive
same,outcome,[4],inactive
same,outcome,[5],inactive
same,outcome,[6],inactive
same,outcome,[7],inactive
same,outcome,[8],inactive
same,outcome,[9],inactive
same,outcome,[10],inactive
same,outcome,[11],inactive
same,outcome,[12],inactive
same,outcome,[13],inactive
same,outcome,[14],inactive
same,outcome,[15],inactive
same,outcome,[16],inactive
same,outcome,[17],inactive
CC(C)Cn1c(CN2CCN(C)C(CCO)C2)nc2ccccc21 (stereo not given),outcome,[1],inactive
same,outcome,[2],inactive
same,outcome,[3],inactive
same,outcome,[4],inactive
same,outcome,[5],inactive
same,outcome,[6],inactive
same,outcome,[7],inactive
same,outcome,[8],inactive
same,outcome,[9],inactive
same,outcome,[10],inactive
same,outcome,[11],inactive
same,outcome,[12],inactive
same,outcome,[13],inactive
same,outcome,[14],inactive
same,outcome,[15],inactive
same,outcome,[16],inactive
same,outcome,[17],inactive
OCCNCc1cc(Br)ccc1OCc1ccccc1,outcome,[1],inactive
same,outcome,[2],inactive
same,outcome,[3],inactive
same,outcome,[4],inactive
same,outcome,[5],inactive
same,outcome,[6],inactive
same,outcome,[7],inactive
same,outcome,[8],inactive
same,outcome,[9],inactive
same,outcome,[10],inactive
same,outcome,[11],inactive
same,outcome,[12],inactive
same,outcome,[13],inactive
same,outcome,[14],inactive
same,outcome,[15],inactive
same,outcome,[16],inactive
same,outcome,[17],inactive
O=[N+]([O-])c1ccc(S(=O)(=O)NCCCc2ccccc2)cc1,outcome,[1],inactive
same,outcome,[2],inactive
same,outcome,[3],inactive
same,outcome,[4],inactive
same,outcome,[5],inactive
same,outcome,[6],inactive
same,outcome,[7],inactive
same,outcome,[8],inactive
same,outcome,[9],inactive
same,outcome,[10],inactive
same,outcome,[11],inactive
same,outcome,[12],inactive
same,outcome,[13],inactive
same,outcome,[14],inactive
same,outcome,[15],inactive
same,outcome,[16],inactive
same,outcome,[17],inactive
O=C(Nc1nc(N2C(=O)c3ccccc3C2=O)n(-c2ccccc2)n1)c1ccc(Cl)cc1,outcome,[1],inactive
same,outcome,[2],inactive
same,outcome,[3],inactive
same,outcome,[4],inactive
same,outcome,[5],inactive
same,outcome,[6],inactive
same,outcome,[7],inactive
same,outcome,[8],inactive
same,outcome,[9],inactive
same,outcome,[10],inactive
same,outcome,[11],inactive
same,outcome,[12],inactive
same,outcome,[13],inactive
same,outcome,[14],inactive
same,outcome,[15],inactive
same,outcome,[16],inactive
same,outcome,[17],inactive
O=C(O)CCC(=O)N1CCN(c2nc3ccccc3s2)CC1,outcome,[1],inactive
same,outcome,[2],inactive
same,outcome,[3],inactive
same,potentiation,[4],11% (active)
same,outcome,[5],inactive
same,outcome,[6],inactive
same,outcome,[7],inactive
same,outcome,[8],inactive
same,outcome,[9],inactive
same,outcome,[10],inactive
same,outcome,[11],inactive
same,outcome,[12],inactive
same,outcome,[13],inactive
same,outcome,[14],inactive
same,potentiation,[15],21.2% (active)
same,outcome,[16],inactive
same,outcome,[17],inactive
CCCN(C(=O)COC(=O)C12CCC(=O)N1c1ccccc1S2)c1c(N)n(Cc2ccccc2)c(=O)[nH]c1=O (stereo not given),outcome,[1],inactive
same,outcome,[2],inactive
same,outcome,[3],inactive
same,outcome,[4],inactive
same,inhibition,[5],52% (active)
same,outcome,[6],inactive
same,outcome,[7],inactive
same,outcome,[8],inactive
same,outcome,[9],inactive
same,outcome,[10],inactive
same,activation,[11],28% (active)
same,outcome,[12],inactive
same,outcome,[13],inactive
same,outcome,[14],inactive
same,outcome,[15],inactive
same,outcome,[16],inactive
same,outcome,[17],inactive
CCOC(=O)C1=C(N)OC2=C(C(=O)CC(C)(C)C2)C1c1ccc(CC)s1 (stereo not given),outcome,[1],inactive
same,outcome,[2],inactive
same,outcome,[3],inactive
same,outcome,[4],inactive
same,outcome,[5],inactive
same,outcome,[6],inactive
same,outcome,[7],inactive
same,outcome,[8],inactive
same,outcome,[9],inactive
same,outcome,[10],inactive
same,outcome,[11],inactive
same,outcome,[12],inactive
same,outcome,[13],inactive
same,outcome,[14],inactive
same,potentiation,[15],27.5% (active)
same,outcome,[16],inactive
same,outcome,[17],inactive
CCN1CCN(CCC(=O)Nc2ccccc2OC)CC1,outcome,[1],inactive
same,outcome,[2],inactive
same,outcome,[3],inactive
same,potentiation,[4],11% (active)
same,outcome,[5],inactive
same,outcome,[6],inactive
same,outcome,[7],inactive
same,outcome,[8],inactive
same,outcome,[9],inactive
same,outcome,[10],inactive
same,outcome,[11],inactive
same,outcome,[12],inactive
same,outcome,[13],inactive
same,outcome,[14],inactive
same,potentiation,[15],17.3% (active)
same,outcome,[16],inactive
same,outcome,[17],inactive
Cc1sc(NC(=O)C2CCCCC2C(=O)O)c(C(N)=O)c1-c1ccc(C(C)(C)C)cc1 (stereo not given),outcome,[1],inactive
same,outcome,[2],inactive
same,outcome,[3],inactive
same,outcome,[4],inactive
same,inhibition,[5],95% (active)
same,outcome,[6],inactive
same,outcome,[7],inactive
same,outcome,[8],inactive
same,outcome,[9],inactive
same,outcome,[10],inactive
same,outcome,[11],inactive
same,outcome,[12],inactive
same,outcome,[13],inactive
same,inhibition,[14],18.7% (active)
same,outcome,[15],inactive
same,outcome,[16],inactive
same,outcome,[17],inactive
